# ± gives the standard deviation of the averaged measurements.
# System: AmpC beta-lactamase (E. coli)
# Assay: AmpC inhibition relative to DMSO; higher = more inhibition
# Description: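 Aggregation counter-screen: inhibition of E. coli AmpC beta-lactamase (5 nM, nitrocefin substrate, 50 mM sodium phosphate pH 7.0, RT, 5 min) by KAT inhibitors at 4, 11, 33 and 100 uM, with or without 0.01% Triton X-100. Percent inhibition is relative to DMSO controls. Four technical replicates.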
# [1] = 4 µM, detergent: 0.01% Triton X-100
# [2] = 11 µM, detergent: 0.01% Triton X-100
# [3] = 33 µM, detergent: 0.01% Triton X-100
# [4] = 100 µM, detergent: 0.01% Triton X-100
# [5] = 100 µM, detergent: no detergent
Compound,AmpC inhibition [1],"AmpC inhibition (4 µM, detergent: no detergent)",AmpC inhibition [2],"AmpC inhibition (11 µM, detergent: no detergent)",AmpC inhibition [3],"AmpC inhibition (33 µM, detergent: no detergent)",AmpC inhibition [4],AmpC inhibition [5]
Cc1cc2c(C(C)C)c(O)c(O)c(C=O)c2c(O)c1-c1c(C)cc2c(C(C)C)c(O)c(O)c(C=O)c2c1O,-0.343 ± 1.1%,0.793 ± 12%,4.76 ± 2.2%,-3.81 ± 3.7%,-3 ± 5.7%,-7.04 ± 18%,6.4 ± 5.5%,32.1 ± 2.7%
CC(=O)c1c(O)c(C)c(O)c(Cc2c(O)c3c(c(C(=O)C=Cc4ccccc4)c2O)OC(C)(C)C=C3)c1O,0.746 ± 2.2%,3.59 ± 4.4%,5.76 ± 7.3%,41 ± 3.5%,-0.691 ± 4%,73.8 ± 1.6%,7.83 ± 5.4%,82.1 ± 1.2%
O=C(/C(C(N1CC2=CC=CC=C2)=O)=C/C3=C(C)C=C(O)C=C3C)N(CC4=CC=CC=C4)C1=O,4.49 ± 6.9%,2.08 ± 1.8%,3.45 ± 13%,29.6 ± 8.8%,10.9 ± 3.2%,65.9 ± 6.2%,14.8 ± 0.9%,84.9 ± 8.3%

# Source: the supplement of paper PMC10011410
